# Screening data from PubChem.
# Most compounds without a hit are left out; they make up all but 11% or so of the library.
# ALDH1A1 block: blocks purified human ALDH1A1 activity. hit rate 7.3% among 220,000. Purified ALDH1A1, NADH fluorescence, propionaldehyde substrate. Potency, µM (titrated, usually from 75.3 µM), for the others: top-dose activity, negative = inhibition, usual class: inhibitors. AID 1030. P00352;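 also: potency is read from the fitted curve at half-maximal effect; plate controls were no enzyme wells and a reference inhibitor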
# Target sequence (P00352 whole entry, looked up): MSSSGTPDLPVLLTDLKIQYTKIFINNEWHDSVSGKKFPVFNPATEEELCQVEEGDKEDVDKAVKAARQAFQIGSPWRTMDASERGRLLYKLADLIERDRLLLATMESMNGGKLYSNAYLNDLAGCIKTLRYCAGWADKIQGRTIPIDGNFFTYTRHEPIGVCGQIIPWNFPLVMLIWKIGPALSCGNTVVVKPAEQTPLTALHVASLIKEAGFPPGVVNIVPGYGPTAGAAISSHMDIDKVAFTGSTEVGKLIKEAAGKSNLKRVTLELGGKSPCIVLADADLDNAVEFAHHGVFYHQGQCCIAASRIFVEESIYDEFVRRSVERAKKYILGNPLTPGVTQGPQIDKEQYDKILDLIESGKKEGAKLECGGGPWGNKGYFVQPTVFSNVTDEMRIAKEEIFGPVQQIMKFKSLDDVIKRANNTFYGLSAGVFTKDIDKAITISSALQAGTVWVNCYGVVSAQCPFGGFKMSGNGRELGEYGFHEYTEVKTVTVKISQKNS
# HPGD inh: inhibitors of human 15-hydroxyprostaglandin dehydrogenase (HPGD); P15428; purified HPGD, NADH fluorescence kinetic, PGE2 substrate; Potency, µM, inactives show top-dose activity change, negative = inhibition, usual class: inhibitors; hit rate 4.3% among 150,000; also: potency is read from the fitted curve at half-maximal effect
#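 NADH formation kinetics: reaction with 30 uM PGE2 and 1 mM NAD+ (final), 20 nM enzyme, Tris-HCl pH 8 with Tween 20, after 15 min compound preincubation at room temperature. Fluorescence change, last versus first of five reads.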
# PNC inhibitor: blocks assembly of the perinucleolar compartment | PC3M PTB-GFP, PNC prevalence imaging, 16 h; hits give low values | activity change (PNC), negative = inhibition, % at 10 µM | hit rate 3.1% among 140,000 | AID 2417;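 active = readout at or below -70, meaning at least 70% loss of cells showing the perinucleolar compartment, a nuclear body marking cancer cells; inconclusive = readout between -30 and a set limit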;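 also: plate controls were DMSO wells for no effect and camptothecin positive control wells for full effect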
#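 PC3M cells stably expressing PTB-GFP, 750–1000 cells/well, treated 16 h at 37 °C with compound (23 nl of library stock), in duplicate. After paraformaldehyde fixation and Hoechst stain, imaged at 20x; PNC prevalence scored by image analysis.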
# * = called active by the depositor; ? = inconclusive; · = no result given; [ ] = another dose, or the depositor's remark. Unless noted, calls follow the shape of the dose curve; as a rule, active = well fitted inhibition curve with a large enough effect (not every such curve was filed as active); inconclusive = small, poorly fitted or top-dose-only effect, or another doubt; inactive = no such curve, though single readings can be large or run the other way. Unless noted, % is scaled to controls: 0 for no effect and ±100 for the full control effect.
SMILES,ALDH1A1 block,HPGD inh,PNC inhibitor
CC1Cc2ccccc2N1C(=O)c1ccc(N2CCCCC2)c([N+](=O)[O-])c1 (stereo not given),22µM*,-19%,-20
O=C(Nc1ccc2c(c1)OCCO2)N1CCN(Cc2ccccc2)CC1,13%,·,·
COc1ccc(OC(=O)c2ccc(Cl)cc2)c(C(C)=O)c1,-1%,·,·
Cc1cc(-c2nn(-c3ccccc3)cc2/C=C2\SC(N)=NC2=O)ccc1OC(C)C,?,?,-14
O=c1[nH]c(-c2ccccc2)cs1,15%,-1%,?
Cc1cc(C)nc(SCC(=O)c2cc3ccccc3oc2=O)n1,14µM*,18µM*,-29
Cc1nn(Cc2cccc(C(=O)Nc3ccn(Cc4ccccc4F)n3)c2)c(C)c1[N+](=O)[O-],1%,-2%,24
Cc1cc(C)nc(NC(=O)C2c3ccccc3Oc3ccccc32)n1,6%,·,·
CN(C)S(=O)(=O)c1cc(C(=O)O)c(NC2CCCCC2)cc1Cl,?,-24%,9
CCN(CC)S(=O)(=O)c1cccc(NC(=O)c2cc(=O)[nH]c3ccccc23)c1,-3%,-4%,-18
O=C(Cc1cn(Cc2cccc(Cl)c2)c2ccccc12)N1CCCC1,?,-6%,-5
COc1ccc(CCNC(=O)CSc2nnnn2-c2ccccc2)cc1,1.6µM*,-5%,19
CC(=O)OCC(=O)[C@@]1(O)CCC2C3CC(C)C4=CC(=O)C=CC4(C)C3C(O)CC21C (stereo not given in full),-16%,-4%,·
O=C(O)CCCNc1cc(N2CCC3(CC2)OCCO3)c2noc3c2c1C(=O)c1ccccc1-3,?,-30%,-20
C=CCOC(=O)C1=C[C@@H](c2ccc(Br)cc2)C[C@@H](OCc2ccc(CO)cc2)O1,18µM*,·,·
Fc1ccc(-c2csc(=S)[nH]2)cc1,3.5µM*,·,·
C/C(Cn1cnc([N+](=O)[O-])n1)=N\NC(=O)c1cccc(F)c1,?,0%,-88*
N#Cc1ccc(CN2CCCC3(CCN(C(=O)c4csnn4)CC3)C2)cc1,-1%,-10%,·
O=C(O)c1ccc(Sc2nnnn2-c2ccccc2)c([N+](=O)[O-])c1,-9%,?,0
CCOc1ccccc1C(=O)NC(C)c1ccc2c(c1)OCO2 (stereo not given),12%,?,-103*
CC1CCN(C(=O)c2ccc3c(c2NCCO)C(=O)c2ccccc2C3=O)CC1,?,22µM*,?
Cc1ccc(/C=C/C(=O)Nc2nnc(C)s2)o1,?,?,1
COc1cc(CCC(=O)N2CCN(c3ncccn3)CC2)cc(OC)c1OC,4%,·,·
O=S(=O)(Nc1cc(C(F)(F)F)ccc1N1CCOCC1)c1ccc2ccccc2c1,?,-13%,-21
O=C(c1cc(F)c(F)cc1Cl)N1CCCCC1,-1%,5.6µM*,46
SMILES,ALDH1A1 block,HPGD inh,PNC inhibitor
CCC/C=C(\CCC)C(NC(=O)c1cccs1)c1ccc(C(=O)OC)cc1 (stereo not given),-4%,-25%,·
O=C(O)c1cc(=O)c2cccc(O)c2[nH]1,-10%,-9%,·
COc1ccc2cc(C(c3nnnn3CCc3ccccc3)N3CCC(O)CC3)c(=O)[nH]c2c1 (stereo not given),?,-15%,106
COc1ccccc1CN1CC(C(=O)N2CCN(c3ccc(F)cc3)CC2)CC1=O (stereo not given),?,-12%,-99*
CCn1c(C)cc(/C=C2\NC(=O)N(Cc3ccccc3)C2=O)c1C,8.9µM*,-13%,2
Cc1sc2nc3c(SC(C)C(=O)O)cc(C(=O)c4ccccc4O)cn3c(=O)c2c1C (stereo not given),8.9µM*,-21%,-18
CC(C)C(NC(=O)CSc1ccc(Cl)cc1)C(C)C,-1%,13µM*,-83*
CCN(CC)CC1CCCCN1CC(=O)N1c2ccccc2C(=O)Nc2cccnc21 (stereo not given),-2%,·,·
Cc1ccc(NC(=O)NC(=O)N(C(C)C)S(=O)(=O)c2ccc(C)cc2)cc1,-8%,·,·
CCOC(=O)c1c(N)sc(C(=O)N2CCCC(C(N)=O)C2)c1C (stereo not given),?,-5%,·
Cc1ccc(NC(=O)c2cc(=O)n(Cc3ccccc3)c(=O)[nH]2)cc1C,11%,·,·
O=C(O)CCSCCCN1C(=O)c2cccc3cccc(c23)C1=O,-1%,·,·
COc1ccc(-c2csc(NC(=S)NC(=O)c3cccs3)n2)cc1OC,11µM*,·,·
CCc1ccc(OCC(=O)NCCN(C)C)c(Br)c1,-3%,-23%,-16
CC1(C)Cc2ccccc2-c2nnnn21,11µM*,-8%,?
C=CCNCCOCCOc1ccccc1-c1ccccc1,-6%,·,·
COc1ccc(Cn2nnnc2C(c2ccncc2)N2CCOCC2)cc1 (stereo not given),28µM*,-1%,-99*
CCOc1ccc(C(=O)NC2CCN(C(=O)N3CCCC3)CC2)cc1,?,-4%,56
CN(Cc1nc(Cc2cccc(C(F)(F)F)c2)no1)C1CC(C)(C)NC(C)(C)C1,-1%,·,·
CC(C)(CSc1ccccn1)NS(=O)(=O)c1ccc(Cl)cc1,10µM*,-8%,-14
CC(C)=NO[C@@H](C)c1cn([C@@H]2COC[C@@H]2O)nn1,15%[13.5 µM],·,·
CN(c1ccccc1C(=O)Nc1ccc2c(c1)OCO2)S(C)(=O)=O,-1%,-25%,-100*
N#CCC(=O)Nc1ncn(Cc2ccccc2Cl)n1,?,-3%,-81*
CCCc1cc(C(=O)Nc2ccccc2SC)no1,?,22µM*,24
CCN(CC)S(=O)(=O)c1cc(NC(=O)CCCOc2ccc(C(C)=O)cc2)ccc1C,-1%,-1%,-4
SMILES,ALDH1A1 block,HPGD inh,PNC inhibitor
Cc1ccc(S(=O)(=O)N2CCN(CC(=O)N/N=C\c3ccc(Cl)c([N+](=O)[O-])c3)CC2)cc1,8.9µM*,-2%,-6
CCCCC(=O)Nc1ccc(NC(=S)NC(=O)c2cccs2)cc1OC,20µM*,-11%,?
CC1(C(=O)NCc2ccccn2)C=CCN1C(=O)c1ccccc1 (stereo not given),4%,-10%,-119*
CC(C)c1ccc(NC(=O)c2cccc(Br)c2)cc1,-3%,·,·
CCOC(=O)CNC(=O)CSc1nc2cccnc2n1C1CCCCC1,0%,-13%,-93*
O=C(c1ccccc1)[C@H](Nc1ccc2ccccc2c1)c1ccccc1,-13%[13.5 µM],-13%,·
Cc1ccccc1NC(=O)CSc1n[nH]c(-c2ccco2)n1,-3%,·,·
Cc1cccc(Cn2ccc(NC(=O)c3ccc4c(c3)OCO4)n2)c1,-4%,·,·
O=C(Cc1ccc(Cl)cc1)Nc1ccccc1Sc1ccccc1,-12%,-15%,55
CCOC(=O)C12CC1/C(=N\O)c1ccccc1O2 (stereo not given),-5%,·,·
Fc1ccc(CNC(=S)Nc2ccc(Cl)cc2)cc1,2%,-15%,23
O=C(N/C(=C/C=C/c1ccccc1)C(=O)N1CCOCC1)c1ccccc1Br,-1%,·,·
O=C(O)c1ccncc1.O=C(O)c1ccncc1.[NH2-].[NH2-].[Pt],20%[13.5 µM],0%,·
O=c1/c(=C\c2cc([N+](=O)[O-])cc([N+](=O)[O-])c2O)sc2nc3ccccc3n12,7.9µM*,·,·
CC(=O)N1N=C(c2cccs2)CC1c1cccs1 (stereo not given),-2%,·,·
COc1ccc(C(=O)C2CCCN(Cc3c(C)[nH]c4ccccc34)C2)c(OC)c1 (stereo not given),25µM*,·,·
Cc1ccc(-n2nnnc2SCC(=O)NC2CCCc3ccccc32)c(C)c1 (stereo not given),?,-23%,12
CC(=O)c1ccc(NC(=S)N2CCN(c3cccc(Cl)c3)CC2)cc1,12%,·,·
CCCc1cc(=O)[nH]c(SCC(=O)Nc2ccc3c(c2)CCC3)n1,0%,·,·
COc1ccc(CN(C)C(=O)COC(=O)c2ccc3c(c2)OCO3)cc1OC,-11%,-13%,?
CC(CCc1ccccc1)NC(=O)COc1ccc(S(=O)(=O)N2CCOCC2)cc1[N+](=O)[O-] (stereo not given),?,-8%,40
